FBW7 act: activators of human E3 ligase FBW7 | normalized activity (activation), % at 26.1 µM | 650,000 tested, 0.13% active | Q969H0 | AlphaScreen FBW7–phospho-cyclin E peptide binding, activator screen; in the data active = normalized activity above about 1.9%;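 note: purified mutant Fbw7 with reduced substrate affinity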
Target sequence (Q969H0 whole entry, looked up): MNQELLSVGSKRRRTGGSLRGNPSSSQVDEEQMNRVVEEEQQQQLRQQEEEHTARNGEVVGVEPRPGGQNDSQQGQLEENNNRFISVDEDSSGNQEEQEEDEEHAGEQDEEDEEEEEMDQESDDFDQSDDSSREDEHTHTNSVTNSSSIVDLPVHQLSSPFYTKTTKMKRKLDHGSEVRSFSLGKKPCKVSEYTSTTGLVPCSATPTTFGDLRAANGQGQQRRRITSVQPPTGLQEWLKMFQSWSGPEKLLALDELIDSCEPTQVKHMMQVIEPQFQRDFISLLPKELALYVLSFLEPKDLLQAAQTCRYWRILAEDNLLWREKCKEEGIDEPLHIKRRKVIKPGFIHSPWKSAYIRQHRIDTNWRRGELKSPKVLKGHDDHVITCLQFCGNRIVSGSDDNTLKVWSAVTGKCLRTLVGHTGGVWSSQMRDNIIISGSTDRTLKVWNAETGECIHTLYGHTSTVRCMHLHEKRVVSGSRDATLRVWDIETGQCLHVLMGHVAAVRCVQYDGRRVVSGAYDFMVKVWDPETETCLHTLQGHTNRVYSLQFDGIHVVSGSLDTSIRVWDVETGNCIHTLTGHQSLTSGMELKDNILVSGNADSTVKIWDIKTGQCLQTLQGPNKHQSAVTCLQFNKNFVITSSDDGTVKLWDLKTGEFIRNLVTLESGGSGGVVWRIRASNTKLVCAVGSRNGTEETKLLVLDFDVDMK
GPR151 activ: activates the human receptor GPR151. Q8TDV0. PathHunter beta-arrestin GPR151 cells, luminescence. activation, % at 11.2 µM. 650,000 tested, 1% active; in the data active = activation above about 4.9%;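 note: 0% = median of compound wells and 100% = cells with positive control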
MITF inh: inhibitors of human MITF | O75030 | AlphaScreen MITF homodimerization, bead proximity signal | inhibition, % at 2.6 µM | 650,000 tested, 0.91% active; in the data active = inhibition above about 50%;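 note: 0% = vehicle wells with protein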
TEAD-YAP inh: TEAD-YAP interaction inhibition; inhibition, % at 9.12 µM; HEK-TIYL cells, TEAD-Gal4/YAP UAS-luciferase luminescence; 640,000 tested, 1.4% active; in the data active = inhibition above about 32%;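 note: 0% = median of test compound wells and 100% = reference inhibitor wells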
* marks the source's active call; other numbers are inactive results. Hits are enriched below; roughly 3.5% of the tested compounds scored in any of these assays.

SMILES	FBW7 act	GPR151 activ	MITF inh	TEAD-YAP inh
CCN(CC)c1ccc(/C=C(/C#N)C(=O)Nc2ccc(O)cc2)cc1	-0.1	-0.3	17.3	39.9*
COC(=O)c1cn[nH]c1NC(=S)Nc1c(C)cccc1C	-0.1	-1.2	-0.7	-6.5
O[N+]1=CC=CCC1=S.On1ccccc1=S.[Zn]	-0.3	2.1	-113.3	100.0*
Cc1ccc(NS(=O)(=O)c2ccc(NS(=O)(=O)c3ccc4c(c3)OCCO4)cc2)cc1C	0.2	-2.0	0.5	3.5
O=C(CCc1c[nH]c2ccccc12)NNC(=O)COc1cccc(F)c1	0.3	-0.6	1.2	7.9
c1ccc(Nc2nc3nonc3nc2Nc2ccccc2)cc1	-0.5	0.4	14.2	36.0*
COc1ccc(C2C3=C(CCCC3=O)N(c3ccccc3)C(=N)/C2=C(/O)c2ccc(C)cc2)cc1 (stereo not given)	-0.1	0.7	7.7	-9.0
Cn1nc(-c2ccc(Cl)cc2)cc1NC(=O)CCl	-0.1	-1.5	-1.3	46.1*
COc1ccc(-c2nc(C)cc(NCc3cccc(C(F)(F)F)c3)n2)cn1	0.0	-2.1	-4.2	-11.3
COCCNC(=S)N/N=C/c1ccc(O)c(O)c1O	-1.2	0.2	107.4*	5.2
Cc1cc(Nc2ccc(N3CCOCC3)cc2)nc(Nc2ccc(N3CCOCC3)cc2)n1	-0.3	-1.9	33.4	4.9
c1ccc(Nc2ncnc3nc(-c4ccc(N5CCOCC5)nc4)[nH]c23)cc1	0.3	1.9	25.6	53.6*
NC(=O)c1ccccc1Nc1nc(Nc2ccc(N3CCCC3=O)cc2)ncc1Cl	-0.1	3.4	-5.1	78.2*
COc1ccc(-c2nc(NC3CC3)c3ncn(-c4ccccc4)c3n2)cn1	0.3	-1.0	18.5	47.6*
COc1cc(/C=C/C(=O)Nc2ccc(S(=O)(=O)N3CCCCC3c3cccnc3)cc2)cc(OC)c1OC (stereo not given)	0.0	0.8	14.2	55.7*
Cc1cc(C(=O)N2CCN(Cc3ccccc3)CC2)on1	1.9*	-0.3	16.3	-3.0
CCNC(=O)c1ccc2[nH]c(C)c(C)c2c1	0.0	-0.3	5.7	-32.5
O=C(Nc1ccc2cnccc2c1)C1COc2ccccc2O1 (stereo not given)	0.0	-1.0	21.1	-23.8
COCc1c(C(=O)N/N=C/c2ccccc2Cl)nnn1-c1nonc1N	0.0	0.9	5.8	-5.0
COc1cccc(Nc2nc(N3CCN(C)CC3)nc3c2cnn3C)c1	0.6	4.4	17.9	42.8*
O=C(CCC(=O)c1ccccc1)NCCOc1ccccc1	0.0	4.4	6.5	0.3
O=c1nc2s/c(=C/c3ccc4c(c3)OCO4)c(=O)n2nc1Cc1ccccc1	-0.1	1.6	-0.6	2.9
CCc1c(C(=O)NC2CCCc3ccccc32)[nH]c(C)c1C(C)=O (stereo not given)	0.0	0.1	-7.3	37.4*
C=CCNC(=O)C(=O)NC1CCC(C(C)(C)CC)CC1 (stereo not given)	0.2	-1.6	10.4	2.5
CC(C)c1ccc(NC(=O)c2ccc([N+](=O)[O-])cc2)cc1	0.0	-1.3	20.9	-19.7
SMILES	FBW7 act	GPR151 activ	MITF inh	TEAD-YAP inh
COC(=O)c1ccc(NC(=O)CC2C(=O)N(c3cccc(Cl)c3)C(=S)N2CCc2ccccc2)cc1 (stereo not given)	-0.1	1.9	-5.3	-7.5
COc1ccc(-n2nc(C(=O)NCC(=O)NCCCN3CCN(C)CC3)c3ccccc3c2=O)cc1Cl	0.0	-0.6	-7.2	-7.3
Cc1ccc(NC(=S)NCc2ccco2)cc1	-0.2	0.3	-2.5	-23.6
O=C(O)CC1S/C(=N/N=C/c2cccc([N+](=O)[O-])c2O)NC1=O (stereo not given)	-0.7	0.0	90.8*	-8.2
O=C(Nc1nc2ccc(-c3cn[nH]c3)cc2s1)C1CNCC1c1ccccc1 (stereo not given)	1.0	-1.2	12.9	53.9*
Fc1ccc(Br)cc1SCCc1ccncc1	0.1	-1.3	-1.2	4.8
NC(=O)c1c(NC(=O)CSc2nc(-c3ccccc3)cn2N)sc2c1CCC2	-0.2	0.6	-2.3	35.8*
CCCc1nc2c(=O)n(C)c(=O)nc-2n(C)n1	-0.5	-3.6	-4.5	98.7*
NC(=O)c1ccccc1Nc1cc(NC(=O)Cc2ccc(CN3CCOCC3)cc2)ncc1Cl	-0.2	0.2	4.2	99.3*
Oc1ccc(Br)cc1/C=N/NC(=S)Nc1cccnc1	-0.6	-0.3	56.9*	12.1
O=C(CCl)Nc1ccc2c(c1)OC(F)(F)O2	0.2	0.5	15.1	36.8*
Cn1c(=O)oc2cc(S(=O)(=O)N3CCc4ccccc43)ccc21	0.0	0.1	8.9	49.5*
CCOc1ccc(/C=N/NC(=O)CCC(=O)Nc2cccc(C)c2)cc1	0.3	-1.0	5.4	-2.0
COc1ccc(OCCn2cc(C(=S)N3CCOCC3)c3ccccc32)cc1	-0.2	0.6	2.6	32.2*
CN(C(=S)SNc1ccc([N+](=O)[O-])cc1[N+](=O)[O-])C1CCS(=O)(=O)C1 (stereo not given)	0.6	1.3	10.6	9.9
COc1ccc(C(=O)N2CCN(Cc3ccc(SC)cc3)CC2)cc1OC	-0.1	-0.9	45.4	44.8*
NC(=O)CSc1nc2ccccc2n1CCOc1ccccc1F	0.4	1.6	8.1	7.9
CC(C)N(CCNc1nc(-c2ccc(C(N)=O)cc2)nc2c1ncn2-c1ccsc1)C(C)C	0.1	-1.1	12.2	61.5*
O=C(Cc1ccc2c(c1)OCO2)Nc1cc(Nc2ccccc2-c2nn[nH]n2)c(Cl)cn1	1.1	-0.1	14.5	1.5
Cc1cccc(-n2nc3c(c2NC(=O)COc2ccc(Cl)cc2Cl)CS(=O)(=O)C3)c1C	0.1	-1.3	-12.2	2.0
CCCN1C(=O)c2ccc(C(=O)Nc3ccccc3I)cc2C1=O	0.0	-1.6	6.7	7.2
COc1ccc(C2C(C(=O)N3CCN(c4ccccc4OC)CC3)c3ccccc3C(=O)N2c2ccc(OC)cc2)cc1 (stereo not given)	0.0	-0.3	3.4	34.4*
O=C(N/N=C/c1cccc(O)c1)c1cnccn1	0.0	-4.5	-1.8	-6.1
CCC(O)c1ccc(OCc2ccc(C(=O)OC)cc2)c(OC)c1 (stereo not given)	0.2	0.3	3.4	-27.1
Cc1nc2ccccc2c(=O)n1/N=C/c1ccc(O)c(O)c1O	-0.2	-0.3	57.4*	3.3
SMILES	FBW7 act	GPR151 activ	MITF inh	TEAD-YAP inh
COc1ccc(S(=O)(=O)Oc2cc(C=O)ccc2OC)cc1	0.2	0.2	9.1	50.3*
COc1ccc2nc(C3C(=O)c4ccccc4C3=O)ccc2c1	-0.1	-3.2	13.7	82.9*
O=C1c2ccccc2C(=O)N1N1C(=O)c2cccc3c([N+](=O)[O-])ccc(c23)C1=O	0.0	0.2	2.8	12.2
COc1ccccc1N=c1oc2ccccc2cc1C(=O)Nc1ccc(Cl)cc1Cl	0.1	1.5	-1.5	4.3
COc1cc(CNC(=O)c2c(C(F)(F)F)nc3c(OC)cccn23)cc(OC)c1OC	1.9*	-0.6	11.3	-0.1
COc1ccc(CCNc2nc(Nc3cccnc3)nc3c2ncn3-c2ccsc2)cc1	-0.1	-2.6	-10.4	64.8*
O=C(Nc1ccc2c(c1)OC(F)(F)O2)c1ccc(Cl)c([N+](=O)[O-])c1	-0.1	0.2	10.1	34.1*
CCCNc1nc(N2CCN(c3ccccn3)CC2)nc2c1ncn2-c1ccsc1	-0.1	1.7	7.8	12.1
CCC(C)NC(=O)CN(c1cccc(C(F)(F)F)c1)S(C)(=O)=O (stereo not given)	0.2	0.0	-2.7	2.6
Nc1ccc(Oc2ccc3c(c2)C(=O)N(CCO)C3=O)cc1	-0.1	-1.0	-1.4	42.2*

Assay outcomes from PubChem BioAssay.
